The structures appear in SMILES notation. Records with an inconclusive call do not appear. Calls of active or inactive are those of the source. The calls were made as follows: active = hit-call score of the fitted dose curve at least 0.9, where 1 is the maximum; inconclusive = response in the unintended direction; inactive = score below 0.9.

A short description of this assay: ACEA_ER_80hr: ACEA Biosciences xCELLigence Real-Time Cell Analysis on Estrogen Receptor Agonism for Proliferation (AID 2282667). The conditions noted are these: T47D proliferation, impedance (xCELLigence), 80 h. The procedure, abridged: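 Real-time impedance growth kinetics of human T-47D breast cells read 80 h after dosing, gain-of-signal fitted relative to DMSO. Compounds: 1:4 serial series, top final concentration 100 uM, n = 2.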
In the case of `CC(=O)c1cccnc1`, the outcome was inactive.
On the same count and under the same terms, the result for `CCOC(=O)COC(=O)c1ccccc1C(=O)OCC` reads “inactive”; that for `O=C(O)C(F)(F)OC(F)(F)C(F)(F)OC(F)(F)C(F)(F)C(F)(F)C(F)(F)F`, “inactive”; that for `CN(C)CCCNCCCN(C)C`, “inactive”.
In the case of `OCC(F)(OC(F)(F)C(F)(OC(F)(F)C(F)(F)C(F)(F)F)C(F)(F)F)C(F)(F)F` (stereo unspecified), the call was inactive.
As for `Cc1ccncc1`, the result was inactive.
With `C=COCC1CCC(COC=C)CC1` (stereo unspecified), the outcome was inactive.
On to `CCCCCC1C(=O)CCC1CC(=O)OC` (stereo unspecified), for which the AC50 was 50000 nM (active).
Same read-out and setting: the result for `N#CCCNCCC#N` reads 274 nM (active).
For `CC1(C)[C@H](C=C(Cl)Cl)[C@H]1C(=O)OCc1cccc(Oc2ccccc2)c1`, the outcome was inactive.
The same measure, in the same setting: the result for `O=C(Nc1cccc(Cl)c1)OCC#CCCl` reads “inactive”; that for `COC(=O)c1cccc(C(=O)OC)c1`, “inactive”; that for `CC(C)=CCCC(C)=CC(=O)O`, “inactive”.
The same measure, in the same setting: the result for `CC/C=C\CCOC(C)OCC` (stereo unspecified) reads “inactive”.
Regarding `CCCCOCCOC(=O)c1ccccc1C(=O)OCCOCCCC`, the outcome was inactive.
On to `CC=CC(=O)C1=C(C)C=CCC1(C)C`, for which the compound was classed as inactive.
Still for that read-out and setting: the result for `C=C(C)C(=O)OCCN(C)C` reads “inactive”.
Same read-out and setting: the result for `CC/C=C\CCCCO` reads “inactive”; that for `NS(=O)(=O)c1cc(C(=O)O)c(NCc2ccco2)cc1Cl`, “inactive”.
Still for that read-out and setting: the result for `CC(C)(C)c1ccc(S)cc1` reads “inactive”; that for `CCCCCCCCCC(=O)OCC`, “inactive”; that for `CCCCCCCCSCc1cc(C)c(O)c(CSCCCCCCCC)c1`, “inactive”.
In the case of `CC(C)Cc1ccc(C(C)C(=O)O)cc1` (stereo unspecified), the call was inactive.
On the same count and under the same terms, in the case of `C=CC(C)(CCC=C(C)C)OC(=O)CC` (stereo unspecified) it was “inactive”; in that of `N=C1N=C(N)c2ccccc21`, “inactive”.
Same read-out and setting: in the case of `CCCCCCCCCCCCS` it was “inactive”.
For the compound `C=C/C(C)=C/C/C=C(\C)CCC=C(C)C`, the outcome was inactive.
On the same count and under the same terms, in the case of `COc1ccc(OC)cc1` it was “inactive”; in that of `CC(CCO)CC(C)(C)C` (stereo unspecified), “inactive”.
Still for that read-out and setting: in the case of `CCC=C(C)C=O` it was “inactive”; in that of `CCOC(=O)C=Cc1ccccc1`, “inactive”.
Still for that read-out and setting: in the case of `CCCCCCC(O)CCOC(C)=O` (stereo unspecified) it was “inactive”.
As for `CCCCCCCCCCCCOCCOS(=O)(=O)O`, the AC50 is 1980 nM (active).
As to `CC(CO)(CO)[N+](=O)[O-]`, the compound was classed as inactive.
The same measure, in the same setting: in the case of `O=C1Cc2ccccc2C1` it was “inactive”; in that of `NC(=O)c1cnccn1`, “inactive”.

Values taken from PubChem BioAssay (EPA / NIEHS).
